The supplement of paper PMC10849652
The full data set covers some 8,800 targets. This sample favours those with a hit. About 0.5% of all pairs of compound and target were hits. A number with no mark means an inactive call.

Columns and labels:
Assay in all cases: log2 fold change, soluble protein after heating vs DMSO (PISA); higher = thermal stabilisation; K562 lysate, 10 uM; active = over 0.2 and 3.5 SD of the protein, either way, in both replicates (recomputed)
[1] = compound: CS(=O)(=O)CCNCc1ccc(-c2ccc3ncnc(Nc4ccc(OCc5cccc(F)c5)c(Cl)c4)c3c2)o1 [lapatinib]
Method in brief: (§1)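 To prepare the extract, K562 pellets were dounce-homogenised in PBS pH 7.4 with 1 mM MgCl2, giving crude material at 1 mg/mL protein. This was treated with 10 μM compound for 30 min, then heated in aliquots for 3 min over 48°C-58°C before pooling and addition of NP-40 to 0.5% at 4°C. Centrifugation at 21,000xg for 90 min left soluble protein in the supernatant, which TMTpro 16plex LC-MS/MS quantified with equalised channel sums. Results are log-two fold changes in thermal stability compared with solvent controls, from duplicates.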

[2] = compound: CS(=O)(=O)N1CCN(Cc2cc3nc(-c4cccc5[nH]ncc45)nc(N4CCOCC4)c3s2)CC1 [pictilisib]
Method in brief: as §1

[3] = compound: C[C@@H](Oc1cc(-c2cnn(C3CCNCC3)c2)cnc1N)c1c(Cl)ccc(F)c1Cl [crizotinib]
Method in brief: as §1

[4] = compound: C[C@H](C1=CC=C(C=C1)C(=O)NC2=C3C=CNC3=NC=C2)N
Method in brief: as §1

[5] = compound: C[C@H](Nc1ncnc2nc[nH]c12)c1cc2cccc(Cl)c2c(=O)n1-c1ccccc1 [duvelisib]
Method in brief: as §1

[6] = compound: Cc1cc(Nc2cc(CN3CCOCC3)c3nc(C)c(Cc4ccc(Cl)cc4F)n3n2)n[nH]1 [gandotinib]
Method in brief: as §1

[7] = compound: Cc1cc(Nc2cc(N3CCN(C)CC3)nc(Sc3ccc(NC(=O)C4CC4)cc3)n2)n[nH]1 [tozasertib]
Method in brief: as §1

[8] = compound: Cc1ccc(-n2nc(C(C)(C)C)cc2NC(=O)Nc2ccc(OCCN3CCOCC3)c3ccccc23)cc1 [doramapimod]
Method in brief: as §1

[9] = compound: Cc1ccc(NC(=O)c2ccc(CN3CC[C@H](N(C)C)C3)c(C(F)(F)F)c2)cc1Nc1nccc(-c2cncnc2)n1 [bafetinib]
Method in brief: as §1

[10] = compound: Cc1cccc(CC(=O)N2CCc3c2ccc(-c2cn(C)c4ncnc(N)c24)c3F)n1
Method in brief: as §1

Sequence of UniProt O43156 (O43156 whole entry, looked up): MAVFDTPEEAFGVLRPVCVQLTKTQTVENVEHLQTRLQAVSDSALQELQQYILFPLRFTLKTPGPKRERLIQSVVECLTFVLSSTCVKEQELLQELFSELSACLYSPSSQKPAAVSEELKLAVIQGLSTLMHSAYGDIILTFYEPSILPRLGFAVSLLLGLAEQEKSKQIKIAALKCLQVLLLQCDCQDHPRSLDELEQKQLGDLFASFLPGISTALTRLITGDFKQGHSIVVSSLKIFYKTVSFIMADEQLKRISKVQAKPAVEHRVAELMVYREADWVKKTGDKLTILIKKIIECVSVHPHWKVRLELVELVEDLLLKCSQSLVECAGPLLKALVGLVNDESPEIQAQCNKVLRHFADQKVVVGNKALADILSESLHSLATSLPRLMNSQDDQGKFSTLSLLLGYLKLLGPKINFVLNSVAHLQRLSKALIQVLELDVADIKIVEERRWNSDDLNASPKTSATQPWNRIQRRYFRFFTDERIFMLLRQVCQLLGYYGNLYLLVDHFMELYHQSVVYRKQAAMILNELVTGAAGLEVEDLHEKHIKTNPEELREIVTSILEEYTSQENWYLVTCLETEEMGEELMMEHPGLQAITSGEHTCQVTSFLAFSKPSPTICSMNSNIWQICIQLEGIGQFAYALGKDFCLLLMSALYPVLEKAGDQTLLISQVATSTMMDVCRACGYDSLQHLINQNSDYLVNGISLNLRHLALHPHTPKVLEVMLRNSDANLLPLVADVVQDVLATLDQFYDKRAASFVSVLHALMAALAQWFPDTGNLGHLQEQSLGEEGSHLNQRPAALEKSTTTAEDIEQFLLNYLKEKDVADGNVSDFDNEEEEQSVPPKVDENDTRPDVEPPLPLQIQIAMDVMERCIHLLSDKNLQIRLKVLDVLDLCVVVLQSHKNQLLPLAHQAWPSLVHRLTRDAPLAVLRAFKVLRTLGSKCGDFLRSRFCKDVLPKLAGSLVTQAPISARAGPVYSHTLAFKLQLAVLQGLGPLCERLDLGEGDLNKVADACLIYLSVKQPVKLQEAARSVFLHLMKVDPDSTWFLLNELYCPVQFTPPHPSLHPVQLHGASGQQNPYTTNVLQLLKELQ
Sequence of UniProt Q9UBB9 (Q9UBB9 whole entry, looked up): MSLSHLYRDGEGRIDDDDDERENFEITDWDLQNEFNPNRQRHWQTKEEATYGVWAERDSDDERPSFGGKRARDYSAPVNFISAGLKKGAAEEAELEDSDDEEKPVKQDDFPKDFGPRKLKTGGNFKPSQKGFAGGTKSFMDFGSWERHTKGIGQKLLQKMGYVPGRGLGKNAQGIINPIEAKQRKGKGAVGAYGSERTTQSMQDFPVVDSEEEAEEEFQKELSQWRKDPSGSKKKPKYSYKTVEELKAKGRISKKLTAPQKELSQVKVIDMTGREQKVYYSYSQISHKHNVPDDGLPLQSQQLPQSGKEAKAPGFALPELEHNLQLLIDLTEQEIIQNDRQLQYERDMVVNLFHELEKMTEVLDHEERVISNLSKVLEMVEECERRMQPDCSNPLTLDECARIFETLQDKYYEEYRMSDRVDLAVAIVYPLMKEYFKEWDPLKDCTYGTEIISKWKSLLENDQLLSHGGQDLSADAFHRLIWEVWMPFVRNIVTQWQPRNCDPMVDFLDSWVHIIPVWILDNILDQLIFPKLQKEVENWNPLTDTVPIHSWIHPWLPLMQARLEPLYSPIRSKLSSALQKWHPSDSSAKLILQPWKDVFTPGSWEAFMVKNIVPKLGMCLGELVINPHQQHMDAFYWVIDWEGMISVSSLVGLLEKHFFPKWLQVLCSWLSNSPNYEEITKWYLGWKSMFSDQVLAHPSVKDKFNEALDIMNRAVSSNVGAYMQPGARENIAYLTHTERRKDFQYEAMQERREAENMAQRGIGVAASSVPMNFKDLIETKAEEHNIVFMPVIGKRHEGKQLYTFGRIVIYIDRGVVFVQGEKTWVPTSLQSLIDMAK
Sequence of UniProt P62256 (P62256 whole entry, looked up): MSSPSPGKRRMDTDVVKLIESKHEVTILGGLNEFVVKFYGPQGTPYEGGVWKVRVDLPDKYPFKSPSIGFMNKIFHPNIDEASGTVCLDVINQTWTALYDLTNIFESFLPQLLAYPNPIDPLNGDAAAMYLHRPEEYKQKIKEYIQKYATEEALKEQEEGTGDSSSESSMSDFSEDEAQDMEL
Sequence of UniProt P21580 (P21580 whole entry, looked up): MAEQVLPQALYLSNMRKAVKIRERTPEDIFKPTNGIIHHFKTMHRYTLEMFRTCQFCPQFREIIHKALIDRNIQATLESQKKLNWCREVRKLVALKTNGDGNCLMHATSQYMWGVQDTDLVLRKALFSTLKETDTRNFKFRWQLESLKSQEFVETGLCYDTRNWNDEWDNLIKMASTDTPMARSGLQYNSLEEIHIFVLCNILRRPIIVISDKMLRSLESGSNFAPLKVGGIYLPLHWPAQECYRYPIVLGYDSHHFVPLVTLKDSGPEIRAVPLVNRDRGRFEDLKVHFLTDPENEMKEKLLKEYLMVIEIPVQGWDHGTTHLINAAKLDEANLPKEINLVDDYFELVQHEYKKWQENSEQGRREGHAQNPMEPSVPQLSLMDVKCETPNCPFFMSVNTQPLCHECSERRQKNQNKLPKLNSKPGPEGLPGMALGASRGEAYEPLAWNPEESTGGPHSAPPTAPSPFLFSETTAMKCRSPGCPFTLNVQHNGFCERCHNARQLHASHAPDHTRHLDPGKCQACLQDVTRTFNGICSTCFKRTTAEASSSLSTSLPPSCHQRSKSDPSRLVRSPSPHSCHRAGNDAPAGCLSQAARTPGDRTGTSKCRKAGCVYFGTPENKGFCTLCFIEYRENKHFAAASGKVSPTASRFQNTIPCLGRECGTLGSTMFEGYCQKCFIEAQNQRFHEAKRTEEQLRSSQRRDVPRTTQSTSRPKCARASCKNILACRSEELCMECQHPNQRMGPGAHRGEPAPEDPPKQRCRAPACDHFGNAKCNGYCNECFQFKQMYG
Sequence of UniProt Q9UHD2 (Q9UHD2 whole entry, looked up): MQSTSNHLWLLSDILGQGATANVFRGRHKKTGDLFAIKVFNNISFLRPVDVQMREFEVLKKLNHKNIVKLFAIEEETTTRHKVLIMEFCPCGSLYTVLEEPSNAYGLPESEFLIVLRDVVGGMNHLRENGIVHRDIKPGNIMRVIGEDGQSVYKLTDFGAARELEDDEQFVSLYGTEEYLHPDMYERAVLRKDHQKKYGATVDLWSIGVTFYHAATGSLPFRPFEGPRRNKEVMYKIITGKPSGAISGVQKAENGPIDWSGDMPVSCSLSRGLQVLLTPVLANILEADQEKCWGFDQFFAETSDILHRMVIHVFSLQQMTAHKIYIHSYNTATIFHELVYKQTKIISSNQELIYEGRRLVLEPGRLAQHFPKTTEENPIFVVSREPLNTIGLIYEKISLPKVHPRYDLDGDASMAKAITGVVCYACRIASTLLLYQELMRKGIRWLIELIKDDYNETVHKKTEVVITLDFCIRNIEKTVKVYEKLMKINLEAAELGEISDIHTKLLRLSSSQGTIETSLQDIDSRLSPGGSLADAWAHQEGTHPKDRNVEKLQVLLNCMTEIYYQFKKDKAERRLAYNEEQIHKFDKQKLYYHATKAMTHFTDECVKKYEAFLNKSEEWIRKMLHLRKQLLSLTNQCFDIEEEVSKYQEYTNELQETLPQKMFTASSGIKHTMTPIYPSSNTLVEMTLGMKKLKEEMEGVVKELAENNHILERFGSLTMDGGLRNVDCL
Sequence of UniProt Q5TEJ8 (Q5TEJ8 whole entry, looked up): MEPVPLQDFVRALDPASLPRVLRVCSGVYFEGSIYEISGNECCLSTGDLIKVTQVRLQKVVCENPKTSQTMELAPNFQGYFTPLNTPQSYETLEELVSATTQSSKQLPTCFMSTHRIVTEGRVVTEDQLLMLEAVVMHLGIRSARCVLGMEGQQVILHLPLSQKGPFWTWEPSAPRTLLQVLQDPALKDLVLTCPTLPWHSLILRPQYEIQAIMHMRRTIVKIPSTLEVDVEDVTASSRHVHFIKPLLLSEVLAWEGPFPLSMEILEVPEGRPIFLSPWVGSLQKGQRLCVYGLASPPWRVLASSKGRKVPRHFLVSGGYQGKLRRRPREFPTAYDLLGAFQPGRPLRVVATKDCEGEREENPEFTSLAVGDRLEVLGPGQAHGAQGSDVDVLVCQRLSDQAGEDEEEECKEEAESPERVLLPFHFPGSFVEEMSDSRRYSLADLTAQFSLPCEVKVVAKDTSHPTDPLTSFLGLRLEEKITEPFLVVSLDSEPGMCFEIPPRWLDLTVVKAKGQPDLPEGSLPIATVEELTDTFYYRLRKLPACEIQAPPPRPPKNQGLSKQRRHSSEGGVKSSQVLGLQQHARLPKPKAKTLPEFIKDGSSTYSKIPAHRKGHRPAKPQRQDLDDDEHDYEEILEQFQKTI
Sequence of UniProt P68371 (P68371 whole entry, looked up): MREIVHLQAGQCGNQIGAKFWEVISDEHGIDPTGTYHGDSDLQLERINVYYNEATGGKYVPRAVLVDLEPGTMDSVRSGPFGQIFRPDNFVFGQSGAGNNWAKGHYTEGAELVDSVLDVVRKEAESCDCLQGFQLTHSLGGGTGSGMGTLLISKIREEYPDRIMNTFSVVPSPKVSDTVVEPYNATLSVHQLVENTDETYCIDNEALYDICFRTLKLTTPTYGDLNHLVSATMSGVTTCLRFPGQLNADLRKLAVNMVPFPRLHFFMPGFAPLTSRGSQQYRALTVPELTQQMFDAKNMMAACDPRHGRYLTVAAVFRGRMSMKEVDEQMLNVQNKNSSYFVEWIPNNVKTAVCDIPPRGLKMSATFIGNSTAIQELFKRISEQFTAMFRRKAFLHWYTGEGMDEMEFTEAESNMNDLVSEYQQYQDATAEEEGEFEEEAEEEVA
Sequence of UniProt P04818 (P04818 whole entry, looked up): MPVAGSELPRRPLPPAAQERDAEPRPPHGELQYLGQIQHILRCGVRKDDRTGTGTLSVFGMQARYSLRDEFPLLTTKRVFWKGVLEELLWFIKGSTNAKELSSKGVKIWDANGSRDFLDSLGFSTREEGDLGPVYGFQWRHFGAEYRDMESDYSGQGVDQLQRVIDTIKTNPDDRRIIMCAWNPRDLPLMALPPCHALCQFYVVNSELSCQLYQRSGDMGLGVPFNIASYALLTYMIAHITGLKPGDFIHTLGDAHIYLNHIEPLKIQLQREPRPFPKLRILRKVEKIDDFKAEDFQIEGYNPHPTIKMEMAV

Target | log2 fold change [1] | log2 fold change [2] | log2 fold change [3] | log2 fold change [4] | log2 fold change [5] | log2 fold change [6] | log2 fold change [7] | log2 fold change [8] | log2 fold change [9] | log2 fold change [10]
TNIK (UniProt C9J338) | -0.042 | -0.023 | -0.075 | -0.443 (active) | 0.115 | 0.344 | 0.012 | 0.005 | -0.258 | 0.344
TTMP isoform 3 (UniProt Q5BVD1) | -0.1 | 0.013 | -0.241 | -0.618 (active) | 0.138 | 0.384 | -0.022 | 0.137 | -0.197 | 0.47
TUBA3C (UniProt P0DPH7) | 0.038 | -0.003 | -0.078 | 0.009 | 0.03 | 0.072 | 0.055 | 0.014 | 0.012 | 0.023
TRAPPC12 (UniProt Q8WVT3) | 0.02 | -0.017 | -0.033 | -0.017 | 0.012 | -0.042 | -0.029 | -0.036 | -0.039 | 0.048
TMEM97 (UniProt Q5BJF2) | -0.052 | -0.004 | 0.113 | -0.277 (active) | 0.014 | 0.17 | -0.013 | -0.127 | -0.015 | 0.12
TNPO3 (UniProt Q9Y5L0) | -0.024 | -0.001 | 0.01 | -0.015 | 0.025 | -0.006 | -0.036 | -0.024 | -0.028 | 0.026
TYMS (UniProt P04818) | -0.007 | -0.017 | 0.002 | 0.003 | 0.018 | 0.058 | 0.011 | -0.019 | -0.005 | -0.017
TPST2 (UniProt O60704) | 0.028 | 0.621 | -0.046 | -0.671 (active) | -0.029 | 0.109 | -0.043 | 0.057 | 0.022 | 0.126
TRA2A (UniProt Q13595) | -0.012 | 0.032 | -0.184 | -0.048 | -0.048 | -0.011 | 0.015 | 0.086 | 0.042 | 0.053
UBE2H (UniProt P62256) | 0.002 | -0.022 | 0.011 | 0.174 | 0.016 | -0.172 | 0.024 | 0.003 | 0.009 | -0.188
TIMM44 (UniProt O43615) | 0.04 | 0.022 | 0.055 | 0.009 | -0.003 | 0.136 | 0.019 | 0.058 | -0.067 | 0.065
TUBE1 (UniProt Q9UJT0) | -0.008 | -0.005 | 0.095 | 0.214 | -0.01 | -0.076 | 0.054 | -0.034 | -0.066 | -0.029
TNFAIP3 (UniProt P21580) | -0.032 | 0.052 | -0.013 | 0.032 | 0.038 | -0.075 | 0.744 | 0.084 | -0.02 | -0.023
TTI2 (UniProt Q6NXR4) | -0.033 | -0.033 | -0.016 | -0.032 | -0.018 | -0.023 | 0.004 | -0.023 | -0.017 | 0.082
TTI1 (UniProt O43156) | -0.011 | -0.044 | -0.11 | -0.075 | -0.005 | -0.113 | 0.028 | 0.045 | -0.016 | 0.056
TFIP11 (UniProt Q9UBB9) | -0.032 | 0.061 | -0.085 | -0.031 | -0.053 | -0.097 | 0.051 | 0.043 | -0.114 | 0.06

Target | log2 fold change [1] | log2 fold change [2] | log2 fold change [3] | log2 fold change [4] | log2 fold change [5] | log2 fold change [6] | log2 fold change [7] | log2 fold change [8] | log2 fold change [9] | log2 fold change [10]
TDRD3 isoform 3 (UniProt Q9H7E2) | 0.005 | -0.038 | 0.024 | 0.127 | -0.02 | -0.068 | 0.034 | -0.151 | 0.093 | 0.01
TERF2IP (UniProt Q9NYB0) | -0.007 | 0.007 | 0.021 | 0.249 (active) | 0.022 | -0.122 | -0.023 | -0.016 | 0.004 | -0.181
TTLL12 (UniProt Q14166) | -0.002 | -0.02 | -0.039 | 0.014 | 0.015 | -0.091 | 0.023 | 0.016 | -0.004 | 0.014
TPM1 isoform 4 (UniProt P09493) | 0.032 | -0.051 | 0.001 | 0.061 | -0.029 | -0.142 | 0.013 | 0.012 | 0.011 | -0.142
TCF12 isoform 3 (UniProt Q99081) | -0.047 | 0.055 | 0.034 | -0.038 | 0.025 | 0.056 | 0.023 | -0.011 | -0.11 | -0.001
UBR1 (UniProt Q8IWV7) | -0.018 | -0.035 | -0.082 | -0.046 | 0.01 | -0.081 | 0 | 0.039 | -0.065 | 0.032
TUBB4B (UniProt P68371) | 0.027 | 0.017 | -0.027 | 0.053 | -0.029 | 0.004 | 0.011 | -0.024 | 0.027 | -0.043
TPP2 (UniProt P29144) | -0.007 | 0.014 | -0.009 | 0.035 | 0.011 | -0.011 | -0.009 | 0.007 | -0.008 | -0.011
TBC1D8B (UniProt Q0IIM8) | 0 | -0.072 | 0.013 | -0.229 | 0.007 | 0.176 | -0.011 | 0.014 | 0.03 | 0.097
TSFM (UniProt P43897) | 0.003 | -0.007 | -0.056 | 0.012 | 0.025 | -0.122 | 0.047 | 0.06 | -0.026 | -0.034
TPM1 (UniProt H7BYY1) | 0.028 | 0.042 | 0.096 | 0.063 | -0.004 | -0.118 | 0.012 | -0.025 | 0.026 | -0.158
THEMIS2 (UniProt Q5TEJ8) | -0.052 | 0.029 | -0.025 | 0.004 | -0.026 | -0.001 | 0.006 | -0.042 | -0.059 | 0.065
TTC4 (UniProt O95801) | 0.006 | 0.025 | -0.073 | -0.059 | -0.001 | 0.035 | 0.009 | 0.014 | -0.001 | 0.026
TLE3 isoform 5 (UniProt Q04726) | 0.011 | 0.127 | 0.001 | -0.409 | 0.031 | -0.062 | -0.089 | -0.061 | 0.084 | 0.084
TBK1 (UniProt Q9UHD2) | 0.042 | 0.054 | 0.469 (active) | -0.059 | -0.046 | 0.342 | 0.314 | -0.024 | 0.007 | -0.044
